JMJD2E inh: qHTS Assay for Inhibitors of Human Jumonji Domain Containing 2E (JMJD2E) | JMJD2E catalytic domain, FDH-coupled NADH fluorescence (FDH is formaldehyde dehydrogenase) | Potency, µM (series often up to 57.1 µM), for inactives: top-dose activity change, negative = inhibition, usual class: inhibitors | 1.6% of 230,000 active;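 further: 0% = wells with enzyme and -100% = buffer wells without enzyme; nearly all actives have a fitted effect of over 50% in size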
Target sequence (B2RXH2 1-337 limits assumed): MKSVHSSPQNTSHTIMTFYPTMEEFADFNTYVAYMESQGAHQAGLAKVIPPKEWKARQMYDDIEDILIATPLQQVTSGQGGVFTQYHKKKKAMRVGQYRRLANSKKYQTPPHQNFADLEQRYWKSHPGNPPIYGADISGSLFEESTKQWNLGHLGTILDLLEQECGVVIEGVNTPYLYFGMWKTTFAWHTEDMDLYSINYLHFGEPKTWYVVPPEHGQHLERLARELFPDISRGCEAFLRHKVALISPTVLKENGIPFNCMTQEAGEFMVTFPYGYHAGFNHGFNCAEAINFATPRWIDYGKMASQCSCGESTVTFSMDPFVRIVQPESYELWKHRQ
Tau ThT inhib: qHTS for Inhibitors of Tau Fibril Formation, Thioflavin T Binding; recombinant tau K18 P301L, heparin-induced fibrillization, ThT fluorescence; Potency, µM (doses to about 57.4 µM), for the others: at the top dose activity, negative = inhibition, usual class: inhibitors; Microtubule-associated protein tau (Homo sapiens), P10636; 2.1% of 270,000 active; active means well fitted curve in the direction sought with a large enough effect; inconclusive means small, poorly fitted or top-dose-only effect, or another doubt; inactive means no such curve, though single readings can be large; an effect the other way counts as inactive or inconclusive; further: nearly all actives have a fitted effect of over 55% in size
Target sequence (P10636 561-689 P618L limits assumed): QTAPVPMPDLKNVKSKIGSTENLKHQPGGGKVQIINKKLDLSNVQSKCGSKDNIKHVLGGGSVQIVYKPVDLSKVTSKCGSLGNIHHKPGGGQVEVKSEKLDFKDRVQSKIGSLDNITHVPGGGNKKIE
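Aggregation was driven by heparin (20 uM final) acting on recombinant tau […] bearing P301L in 100 mM sodium acetate pH 7; fibrils were detected with Thioflavin T.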
ALDH1A1 inh: qHTS Assay for Inhibitors of Aldehyde Dehydrogenase 1 (ALDH1A1); Aldehyde dehydrogenase 1A1 (Homo sapiens), P00352; Purified ALDH1A1, NADH fluorescence, propionaldehyde substrate; Potency, µM (top dose mostly 75.3 µM), for the others: at the top dose activity, negative = inhibition, hits mostly inhibitors; 7.3% of 220,000 active;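 further: plate controls were no enzyme wells and a reference inhibitor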
Tau FP inhib: qHTS for Inhibitors of Tau Fibril Formation, Fluorescence Polarization | AID 1468, 2008 | 0.39% of 280,000 active | Microtubule-associated protein tau (Homo sapiens), P10636 | K18 P301L tau heparin fibrillization, Alexa594 FP, 6 h | Potency, µM (series often up to 57.7 µM), for the others: top-dose activity, negative = inhibition, actives largely listed as inhibitors; active means well fitted curve in the direction sought with a large enough effect; inconclusive means small, poorly fitted or top-dose-only effect, or another doubt; inactive means no such curve, though single readings can be large; an effect the other way counts as inactive or inconclusive; further: nearly all actives have a fitted effect of over 55% in size
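Human K18 P301L fragment (15 uM unlabeled plus 0.24 uM Alexa 594-labeled) in 100 mM sodium acetate pH 7 with compound, aggregation induced by 20 uM heparin for 6 hr at 37 C. ThT (30 uM) added for 1 hr, then Alexa 594 FP read.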
Tau fluor cs: Counterscreen qHTS for Inhibitors of Tau Fibril Formation, Fluorescence Polarization; tau K18 P301L (four-repeat tau fragment) Alexa594 fluorescence, heparin fibrillization; Potency, µM (titrated, usually from 57.7 µM), inactives show top-dose activity change, negative = decrease; 0.93% of 280,000 active; AID 1463, 2008; active means well fitted curve in the direction sought with a large enough effect; inconclusive means small, poorly fitted or top-dose-only effect, or another doubt; inactive means no such curve, though single readings can be large; an effect the other way counts as inactive or inconclusive; further: nearly all actives have a fitted effect of over 55% in size
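Human K18 P301L tau (15 uM unlabeled plus 0.24 uM Alexa 594-labeled, final) in 100 mM sodium acetate pH 7 was mixed with compound and 20 uM heparin and incubated 6 hr at 37 C.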
HPGD inh: qHTS Assay for Inhibitors of HPGD (15-Hydroxyprostaglandin Dehydrogenase); AID 894, 2007; 4.3% of 150,000 active; purified HPGD, NADH fluorescence kinetic, PGE2 substrate; 15-hydroxyprostaglandin dehydrogenase [NAD(+)] (Homo sapiens), P15428; Potency, µM, inactives show top-dose activity change, negative = inhibition, usual class: inhibitors
Target sequence (P15428 whole entry, looked up): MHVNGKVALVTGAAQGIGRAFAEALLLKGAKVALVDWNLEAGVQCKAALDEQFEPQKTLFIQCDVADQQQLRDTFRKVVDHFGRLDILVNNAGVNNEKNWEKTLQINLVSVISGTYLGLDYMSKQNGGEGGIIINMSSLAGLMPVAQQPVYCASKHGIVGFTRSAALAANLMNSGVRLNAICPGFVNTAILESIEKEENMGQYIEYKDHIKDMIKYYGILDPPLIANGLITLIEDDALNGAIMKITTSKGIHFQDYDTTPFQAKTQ
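NADH formation kinetics: reaction with 30 uM PGE2 and 1 mM NAD+ (final), 20 nM enzyme, Tris-HCl pH 8 with Tween 20, after 15 min compound preincubation at room temperature. Fluorescence change, last versus first of five reads.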
Numbers without * were called inactive; ? = inconclusive; / = no result shown; [ ] = remark or other dose. A selection: hits, their analogues and other compounds. The true share with any hit is near 9.9%. Unless noted, the call rests on the fitted dose curve; in most records, active means well fitted inhibition curve with a large enough effect (not every such curve was filed as active); inconclusive means small, poorly fitted or top-dose-only effect, or another doubt; inactive means no such curve, though single readings can be large or run the other way. Unless noted, on the % scale 0 is the no-effect control and ±100 the full control effect; potency means the concentration at half of the fitted maximal effect.

SMILES | JMJD2E inh | Tau ThT inhib | ALDH1A1 inh | Tau FP inhib | Tau fluor cs | HPGD inh
O=C(Nc1ccccc1Cl)c1ccc(F)c(S(=O)(=O)NCc2ccc(Cl)c(Cl)c2)c1 | / | -11% | / | ? | ? | /
C[C@@H](C(=O)N[C@@H](CO)Cc1ccccc1)[C@H]1C[C@]1(C)[C@H](NC(=O)OCc1ccccc1)c1ccccc1 | -4% | -15% | 7.1µM* | -1% | -24% | -7%
COc1cccc(N2CCN(c3ncnc4c3[nH]c3ccccc34)CC2C)c1 (stereo unspecified) | -15% | ? | 35µM* | ? | 14µM*[quencher] | -24%
CCC(C)OC(=O)c1[nH]c2c(c1C)C(=O)CC(c1ccc(N(C)C)cc1)C2 (stereo unspecified) | 0% | ? | 3.5µM* | 7% | ? | -13%
O=c1c(Cl)c(N2CCC3(CC2)OCCO3)cnn1C12CC3CC(CC(C3)C1)C2 | 1% | 3% | / | 1% | 5% | /
Brc1ccc(C2=CSC3=NCCN23)cc1 | -17% | -15% | 2% | 0% | -7% | /
Cc1[nH][nH]c(=O)c1C(c1c(C)[nH][nH]c1=O)c1cn(Cc2ccc(Cl)c(Cl)c2)c2ccccc12 | 9% | 10µM* | 3.5µM* | ? | ? | -4%
Cn1nc(-c2ccccc2)cc1NC(=O)Nc1ccc(C(C)(C)C)cc1 | -7% | 0% | / | 28µM* | 13µM*[quencher] | /
CCOc1ccccc1NC(=O)CSc1nc2ccccc2c2nc(CCn3cncc3C)nn12 | / | -11% | / | 12% | 5% | /
COc1ccc(Cl)cc1NC(=O)CN1CCCCCC1 | -1% | -5% | 18µM* | -7% | -11% | /
O=C(CSc1nc2ccccc2nc1SCC(=O)N1CCOCC1)N1CCOCC1 | 3% | 3% | 3% | -6% | 3% | -20%
CCc1ccc(NC(=O)c2ccc3c(c2)N(Cc2ccc(C)cc2)CCS3)cc1 | / | -16% | / | 14% | ? | /
Cc1ccc(CNc2ncnc3c2nnn3C)cc1 | / | -3% | / | ? | -7% | /
Brc1ccc(N=Nc2ccc3ccccc3n2)cc1 | 4% | 1.1µM* | 12% | 2% | -16% | /
COCCNC(=O)c1ccc2c(=O)n(Cc3ccco3)c(SCC(=O)NC3CCCC3)nc2c1 | ? | 1% | 7.9µM* | 0% | 0% | -23%
COc1ccc(/C=N/NC(=O)CNC(=O)c2cccs2)cc1 | 4% | -2% | -17% | 1% | -1% | -18%
Cn1c(=O)cc(Cl)[nH]c1=O | -30% | 7% | 6% | -8% | 4% | /
CCOC(=O)c1c(C)c(C(=O)NCc2ccco2)c(C)n1C | -7% | 0% | -10% | 1% | 6% | /
Cc1cc(C)c(C#N)c(SCC2COc3ccccc3O2)n1 (stereo unspecified) | 2% | -8% | ? | ? | -28% | 14µM*
COCCCNC(=O)CNC(=S)N(Cc1ccccc1F)C1CCCCC1 | 5% | -6% | 14µM* | 5% | -6% | -4%
COc1ccc(N=C2SC(CC(=O)Nc3ccccc3)C(=O)N2Cc2ccco2)cc1 (stereo unspecified) | 0% | 3% | ? | ? | ? | /
Cc1ccc(S(=O)(=O)NNc2ccccc2)c(C)c1 | 5% | 22µM* | 7.1µM* | ? | -14% | 8.9µM*
COc1ccc(-c2noc(N(c3ccc(F)c(Cl)c3)c3nc(-c4ccc(OC)c(OC)c4)no3)n2)cc1OC | / | -7% | / | -8% | -14% | /
Clc1cccc(Cl)c1CSc1nnc(CN2CCOCC2)n1-c1ccccc1 | -11% | -4% | -7% | 3% | -5% | -6%
CCc1nnc(SCC(=O)Nc2cccc(C(F)(F)F)c2)c2cc3oc(C)cc3n12 | / | ? | / | 5% | -16% | /
SMILES | JMJD2E inh | Tau ThT inhib | ALDH1A1 inh | Tau FP inhib | Tau fluor cs | HPGD inh
Cc1ccccc1NC(=S)NCc1cccs1 | -6% | -6% | -2% | 1% | -6% | -20%
COc1ccc(OC)c(NC(=O)N2CCCC(C(=O)c3ccccc3OC)C2)c1 (stereo unspecified) | 11% | -23% | 13µM* | 11% | ? | /
Cc1cc(C)n2nc(C(=O)Nc3ccccc3N3CCOCC3)nc2n1 | 0% | 1% | 3% | -8% | 3% | -16%
COc1cc(C(=O)N2CCN(C(=O)COc3ccc4ccccc4c3)CC2)cc(OC)c1OC | -2% | -3% | ? | 12% | 4% | -9%
CCN(CC)c1ccc(C(=O)N/N=C(\C)c2ccc(O)cc2)cc1 | -14% | ? | 25µM* | 1% | -15% | -22%
O=C(COC(=O)c1cc[n+]([O-])cc1)Nc1ccc2c(c1)OCCO2 | -8% | -16% | 14µM* | 4% | -5% | -3%
COc1ccc(NC(=O)CN(C)Cc2c(F)cccc2Cl)cc1S(=O)(=O)N1CCCCC1 | -1% | -6% | 28µM* | 8% | -2% | /
Cc1ccc(NC(=O)CC2Nc3cccc4cccc(c34)NC2=O)cc1 (stereo unspecified) | / | 14µM* | / | ? | 14µM*[quencher] | /
COC(=O)C(C)Oc1cc(OC(C)C(=O)OC)c2c(C)c(Cl)c(=O)oc2c1 (stereo unspecified) | ? | 0% | ? | 2% | -7% | /
O=C(NCc1ccc2c(c1)OCO2)c1cccc2c1C(=O)N(C1CCCCC1)C2 | -2% | -5% | 1% | -2% | -10% | -7%
O=C(COC(=O)c1ccc(O)cc1)Nc1ncc(Cl)cc1Cl | -11% | -3% | 28µM* | 1% | 1% | /
O=C1/C(=C/c2cccs2)SC(=S)N1c1cccc(O)c1 | -3% | 20µM* | / | -11% | 20µM*[quencher] | /
O=C(Nc1ccccc1)C(=O)Nc1cccnc1 | -7% | -14% | 7% | -1% | -13% | /
Cn1cc(Cl)c(C(=O)Nc2nc3ccccc3s2)n1 | ? | -1% | -2% | 10% | -3% | -21%
CCOC(=O)c1[nH]c(C)c(C(=O)OCC(=O)N(C)C2CCS(=O)(=O)C2)c1C (stereo unspecified) | 2% | -11% | 4% | 4% | -9% | /
CS(=O)(=O)Nc1cccc(-c2ccc3ncnc(NCc4cccnc4)c3c2)c1 | ? | -4% | 6% | ? | -14% | 25µM*
Cc1ccc(S(=O)(=O)NCc2ccc(C(=O)N3CCN(Cc4ccccc4)CC3)cc2)cc1 | 3% | -22% | 11µM* | 12% | -7% | -2%
CC(C)CN1CCC2(CC1)CCN(C(=O)c1cccc(F)c1)CC2 | / | / | 2% | / | / | -23%
COc1cc(C)nc(Nc2nc(C)c(C(C)=O)s2)n1 | 0% | ? | 1.6µM* | -12% | 1% | /
CS(=O)(=O)N1N=C(c2cccs2)CC1c1ccccc1 (stereo unspecified) | 0% | -10% | / | -7% | -19% | /

Screens as filed in PubChem BioAssay.
